Test results: PubChem BioAssay (NCI)
Compounds without any hit were thinned out: in the full panel of roughly 83,000, 20% have a hit.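 Results are percent growth after 48 hours of single-concentration exposure. 100 means growth as in untreated cells, lower positive values show inhibition; negative values down to -100 show cell death.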 A number with no mark means an inactive call. Activity calls are given as the source filed them. The calls were made as follows: active = growth percent below 10; inactive = the rest.

Assays:
Assay in all cases: NCI-60 one-dose screen, 48 h (100 = growth as untreated, 0 = no growth, -100 = all killed)
Settings in all cases: 10 µM unless noted
[1] = test system: NCI/ADR-RES ovarian
[2] = test system: T-47D breast
[3] = test system: BT-549 breast
[4] = test system: SW-620 colon
[5] = test system: MCF7 breast
[6] = test system: HCT-116 colon
[7] = test system: HCC-2998 colon
[8] = test system: KM12 colon
[9] = test system: MDA-MB-435 melanoma

Row | Compound | growth [1] | growth [2] | growth [3] | growth [4] | growth [5] | growth [6] | growth [7] | growth [8] | growth [9]
1 | CCn1cnc2c(Nc3cccc(Cl)c3)nc(N[C@@H]3CCCC[C@@H]3N)nc21 | 11% | 0.53% (active) | 61.7% | -4.4% (active) | 4.02% (active) | 0.716% (active) | 2.16% (active) | -2.18% (active) | –
2 | NC(=O)c1c(Br)n(C2OC(CO)C(O)C2O)c2ncnc(N)c12 (stereo not drawn) | 8.09% (active) | -14.7% (active) | -16.1% (active) | 1.1% (active) | – | 3.73% (active) | 18.4% | -8.13% (active) | –
3 | O=[N+]([O-])c1cc([N+](=O)[O-])c(Nn2c3ccccc3c3ccccc32)c([N+](=O)[O-])c1 | 7.52% (active) | -17.3% (active) | -27.4% (active) | 11.1% | 2.34% (active) | -10.1% (active) | 1.54% (active) | 4.34% (active) | –
4 | Nc1nnnc2nc[nH]c12 | 0.552% (active) | -26.6% (active) | 43.8% | 11% | 15.3% | -11.8% (active) | 17.1% | 25.6% | –
5 | COc1cc(/C=N/C2=C(C#N)C(c3ccco3)c3c(c4cc(C)ccc4oc3=O)O2)cc(OC)c1OC (stereo not drawn) | 96.3% | 88.2% | 91.1% | 81.7% | 70.1% | 84.9% | 109% | 81.4% | –
6 | O=C1CCC2(O)[C@@H]3Cc4ccc(O)c5c4[C@]2(CCN3Cc2ccoc2)C1O5 (stereo partly drawn) | – | 98.1% | 110% | 102% | 97.5% | 88.1% | 104% | 98.2% | 105%
7 | C1CCC([PH+](C2CCCCC2)C2CCCCC2[PH+](C2CCCCC2)C2CCCCC2)CC1.[Au].[CH-]1CCCCC1CC1CCCC[N-]1 (stereo not drawn) | – | 7.94% (active) | -53.6% (active) | -24% (active) | -44.2% (active) | -65.8% (active) | -92.5% (active) | -70.2% (active) | -39.2% (active)
8 | Fc1ccc(C2=CCNCC2)cc1 | 78.6% | 99.2% | – | 104% | 93.9% | 109% | – | 109% | 102%
9 | CCCCCCCCOC(=O)CCN1CC1 | – | 108% | 107% | 113% | 102% | 112% | 110% | 109% | 105%
10 | CN(CCCCN(C)CCOS(C)(=O)=O)CCOS(C)(=O)=O | 76.3% | 81.1% | – | 74.1% | 71.2% | 81.4% | 58.4% | 95.1% | 101%
11 | CC12CCC(O)CC1=CCC1C2CCC2(C)C(O)CCC12 (stereo not drawn) | 110% | 99.4% | – | 105% | 116% | 104% | 109% | 105% | 104%
12 | Cc1c(NS(=O)(=O)c2ccccc2)ccc([N+](=O)[O-])c1Cl | 86.3% | – | 77.7% | 91.6% | 92.8% | 73.3% | – | 70.1% | 39.8%
13 | Nc1ccc(Cl)cc1 | 99.5% | 94.6% | – | 103% | 98.2% | 95.9% | 106% | 102% | 105%
14 | O=[N+]([O-])c1c(Br)sc(Br)c1[N+](=O)[O-] | -23.6% (active) | -6.93% (active) | – | -77% (active) | 23.3% | -85.2% (active) | 68% | 64.1% | –
15 | C=CCc1cc2c(cc1OCC)OCO2 | 105% | – | 82.6% | 102% | 90.9% | 85.5% | 93.8% | 104% | 109%
16 | O=[N+]([O-])c1cc([N+](=O)[O-])c(Cl)cc1Cl | -45.1% (active) | -35.3% (active) | – | -77.1% (active) | -57.9% (active) | -98.8% (active) | 38% | -81.1% (active) | -66.5% (active)
17 | CCCCCCCCCCCCCC[P+](CCCCCC)(CCCCCC)CCCCCC | -10.5% (active) | -14.8% (active) | – | -86.3% (active) | -51.8% (active) | -70.8% (active) | -24.4% (active) | -100% (active) | -81% (active)
18 | CCOP(=O)(Nc1ccc2c(c1)/C(=N/NC(N)=S)c1ccccc1-2)OCC | 100% | – | 101% | – | 69.6% | 103% | 119% | 88.9% | 107%
19 | N/C(=N/N=C/c1ccncc1)N[N+](=O)[O-] | 104% | – | 89.6% | 106% | 99.1% | 102% | 109% | 100% | 105%
20 | O=[As](O)(O)c1ccccc1[As](=O)(O)O | 104% | – | 116% | 112% | 98% | 107% | 101% | 105% | 98.8%
21 | O=C(N/N=C\c1ccc(N(CCCl)CCCl)cc1)c1cccc([N+](=O)[O-])c1 | 88.1% | – | 96% | 100% | 79.9% | 97% | 101% | 93.6% | 105%
